# The whole screen tested about 300,000 compounds, of which about 2,500 (0.83%) were called active. The sample holds actives, similar compounds and a random draw of the others, so the mix is not that of the screen. A number with no mark means an inactive call.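 How the source made its calls: active means inhibition above the mean of all tested compounds plus 3 SD, set per screening campaign (cut at about 24% in these data); inactive means the rest.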
# System: tRNA 2'-phosphotransferase TPT1 (Candida albicans SC5314)
# Assay: tRNA 2'-phosphotransferase blockers, C. albicans – biochemical, fluorescence polarization, primary screen (AID 1962);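 further: plate controls were DMSO alone for no effect and ferristatin control at 100 nM for full effect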
# Settings: recombinant caTPT1, FP RNA substrate dephosphorylation; at 5 µM; stronger effect = higher value
row,Compound,inhibition
1,Cc1nc(-c2ccc(Cl)cc2)sc1C1(C)CC(c2ccccc2F)=NO1 (configuration not stated),1.26%
2,C=CCC1=C/C(=C\c2c(N)n3nc(CC(=O)N4CCOCC4)sc3nc2=O)C=C(OC)C1=O,37% (active)
3,Cc1c(C(=O)N2CCCc3ccccc32)oc2ccccc12,-2.42%
4,CC(C(=O)N1CCN(c2ccccc2F)CC1)c1ccc([N+](=O)[O-])cc1 (configuration not stated),0.08%
5,Cc1nc2sc(C(=O)c3ccccc3)c(N)c2c2c1CCCC2,-0.9%
6,Fc1ccc2nc(Nc3nc4c(s3)CCCC4)sc2c1,24.1% (active)
7,O=C(NC(Cc1ccc(O)cc1)C(=O)O)/C(=C/c1ccccc1)NC(=O)c1ccccc1 (configuration not stated),-2.71%
8,CCOc1ccc2nc(/N=C/c3nc(-c4ccccc4)oc3O)sc2c1,46.7% (active)
9,O=C(c1cccc(F)c1)N1CCN(c2ccc([N+](=O)[O-])c(N3CCCCC3)c2)CC1,-2.61%
10,COC1=C/C(=C/c2c(N)n3nc(CC(=O)N4CCOCC4)sc3nc2=O)C=CC1=O,9.73%
11,COc1ccc(NC(=O)c2sccc2SCC#N)cc1,-1.53%
12,Cc1ccc(SCc2c(C(=O)N/N=C/c3cccnc3)nnn2-c2nonc2N)cc1,0.4%
13,Cc1ccc(Sc2ccncc2S(N)(=O)=O)cc1,0.2%
14,CCN(CC)c1ccc2cc(C(N)=O)/c(=N\NC(=O)c3ccncc3)oc2c1,133% (active)
15,CC[N+](C)(CC)CCC[n+]1c(-c2ccccc2)c2cc(N)ccc2c2ccc(N)cc21,-27.7%
16,CC(C)(C)c1ccc(C(=O)NCCn2c(N)c(C#N)c3nc4ccccc4nc32)cc1,9.05%
17,N#C/C=C(/c1ccc(F)cc1)N1CCOCC1,-0.18%
18,CCn1c(/C=C/c2ccc([N+](=O)[O-])o2)nc2ccccc2c1=O,25.2% (active)
19,NS(=O)(=O)c1ccc(-c2ccc(/C=C3\SC(=O)NC3=O)o2)cc1,0.01%
20,CC1CCN(C(=O)c2ccc3c(=O)n4c(nc3c2)CCCCC4)CC1,-0.96%
21,Cc1cs/c(=N\N=C\c2ccc(O)cc2)n1Cc1ccco1,2.86%
22,CC(=O)Nc1cccc(Oc2cc(C#N)c(C#N)cc2N2CCOCC2)c1,-0.51%

row,Compound,inhibition
1,N#CC1=C(N)Oc2c(ccc3cccnc23)C1c1ccncc1 (configuration not stated),0.31%
2,CC(C)CCN1CCN=C1N(C)C,0.11%
3,COc1ccc(C(CCN(Cc2ccc(OC)c(OC)c2)C(=O)CCl)c2ccccc2)cc1 (configuration not stated),2.12%
4,CCOC(=O)/C(C#N)=C/c1ccc(OCC(=O)Nc2ccccc2)c(OC)c1,-2.78%
5,N#C/C(=C\c1ccc(-c2cccc([N+](=O)[O-])c2)o1)C(=O)NCCN1CCOCC1,0.6%
6,Cc1ccc(-c2nn(-c3ccccc3)cc2/C=C2\SC(=S)N(CCCCCC(=O)O)C2=O)o1,49.2% (active)
7,Nc1nonc1-n1nnc(C(=O)N/N=C/c2ccccc2O)c1CN1CCCC1,-0.45%
8,CCCCn1c(=O)c(C(C)=O)c(O)c2ccccc21,3.63%
9,COc1ccc(OC)c2[nH]c(=O)c(CCNC(=O)C(C)(C)C)cc12,1.81%
10,Cc1ccc(C(=O)C(=S)N2CCOCC2)cc1,0.27%
11,Cc1ccccc1OCCOc1ccc([N+](=O)[O-])cc1/C=N/n1cnnc1,2.12%
12,CCCc1nc2c(C)cc(-c3nc4ccccc4n3C)cc2n1Cc1ccc(-c2ccccc2C(=O)O)cc1,1.15%
13,O=C(CC12CC3CC(CC(C3)C1)C2)Nc1ccc2c(c1)COC2=O,-3.75%
14,CCOc1ccc(-n2c(O)c(/C=N/Nc3nc(C)cc(C)n3)c3ccccc3c2=O)cc1,-0.65%
15,O=S(=O)(O)Oc1c[nH]c2ccccc12,25.4% (active)
16,O=C1NN(c2ccccc2)C(=O)/C1=C/c1ccc(-c2cccc(C(=O)O)c2)o1,-6.86%
17,COc1ccc(CN(C)C(=S)Nc2ccc(Cl)cc2Cl)cc1,-3.43%
18,COc1cccc(/C=C(/CC(=O)Nc2ccc(N3CCOCC3)cc2)c2nc3ccccc3s2)c1,9.31%
19,COCCNC(=O)C1CCN(C(=O)C2CC(=O)N(c3ccc(C)cc3)C2)CC1 (configuration not stated),1.54%
20,CN(C)c1ccnc2sc(C(=O)c3ccccc3)c(N)c12,2.61%
21,Cc1ccc2c(c1)N(CC(=O)N1CCOCC1)C(=O)CO2,1.05%
22,O=C(c1cccc(Br)c1)N1CCN(C2=NS(=O)(=O)c3ccccc32)CC1,0.45%

row,Compound,inhibition
1,CC(NC(=O)CC1SC(N)=NC1=O)c1ccccc1 (configuration not stated),2.18%
2,COc1ccc(C2=NN(C(C)=O)C(c3ccccc3)C2)cc1 (configuration not stated),-4.9%
3,COc1ccc(/C=C2\SC(=O)N(CCC(=O)NC3CCS(=O)(=O)C3)C2=O)cc1 (configuration not stated),-0.19%
4,COc1ccc(C2=NN(C(=O)c3ccccc3C(=O)O)C(c3ccccc3O)C2)cc1 (configuration not stated),35.3% (active)
5,Cc1ccc(Nc2nc(Cl)c(C=O)s2)cc1,54.2% (active)
6,Cn1c2ccccc2c2cc(/C=C(\NC(=O)c3ccccc3)C(=O)NCC(=O)O)ccc21,86.7% (active)
7,CCOC(=O)[C@H]1[C@H]2COc3ccc(OC)cc3[C@@H]2N2C(=O)c3ccc(F)cc3NC(=O)[C@@]12C,0.85%
8,Fc1cc(F)c2nc(Nc3nc4c(F)cccc4s3)sc2c1,-0.65%
9,CCn1c(-c2cc(OC)ccc2OC)csc1=Nc1c(C)n(C)n(-c2ccccc2)c1=O,-1.13%
10,CCN(CC)P(=O)(Nc1ccc(SC(F)F)cc1)c1ccc(N(C)C)cc1NC(=O)c1ccco1 (configuration not stated),-3.15%
11,Cc1[nH]c(C)c(S(=O)(=O)N2CCN(c3cccc(C(F)(F)F)c3)CC2)c1C(=O)N1CCCCC1,-0.13%
12,O=C(O)C(c1ccccc1)N1C(=O)/C(=C\c2ccc(-c3cccc(Cl)c3)o2)SC1=S (configuration not stated),134% (active)
13,CCOC(=O)CC1C(=O)NCCN1c1nc2c(C)cccn2c(=O)c1/C=C1\SC(=S)N(C(C)CC)C1=O (configuration not stated),145% (active)
14,Cc1cccc2cc3c(N)c(C(=O)N4CCCc5ccccc54)sc3nc12,45.2% (active)
15,O=C(CNC(=O)C1COc2ccccc2O1)N/N=C/c1cc(Br)c(O)c(Br)c1 (configuration not stated),2.18%
16,Cc1cc(N=CC2=C(O)CCCC2=O)no1,-5.36%
17,O=C(NCCCN1CCOCC1)c1cnn2c(-c3ccccc3)cc(-c3ccccc3)nc12,-0.23%
18,NC1=NC(=O)C(Cc2cccc(Cl)c2)S1 (configuration not stated),-2.15%
19,O=C1CN(C(=O)c2ccccc2F)C(c2ccc(F)cc2)c2cc(F)ccc2N1 (configuration not stated),0.25%
20,Cc1ccc2[nH]c(=O)c(CC(=O)O)c(-c3ccccc3)c2c1,-1.99%
21,C#CCOCCOCCOCCNc1nc(N2CCN(C(=O)[C@H](CCCCN)n3cc(CCC(=O)O)nn3)CC2)nc(N2CCN(C(=O)[C@H](CCCCN)n3cc(CC(C)O)nn3)CC2)n1 (some centres not stated),-2.04%
22,COc1ccc(-n2c(C)cc(C(=O)CN3C(=O)NC4(CCc5ccccc54)C3=O)c2C)cc1 (configuration not stated),-8.74%

row,Compound,inhibition
1,CCOc1ccc(-n2c(O)c(/C=N/c3ccnn3Cc3ccncc3)c3ccccc3c2=O)cc1,44.3% (active)
2,CN1CCCN(C(=O)C2CCCCC2)CC1,1.49%
3,CCc1cccc(C)c1N(C(=O)Cn1c(CO)nc2ccccc21)C(C)COC (configuration not stated),-1.41%
4,COc1ccc(/C=C(\NC(=O)c2ccccc2)C(=O)NCCN2CCOCC2)cc1OC,-0.34%
5,N#C/C(=C\c1ccc(N2CCOCC2)o1)C(=O)N1CCOCC1,153% (active)
6,CCOC(=O)CNC(=O)/C(=C\c1ccc(F)cc1)NC(=O)c1ccccc1,-8.38%
7,CCc1nn(CCCC(=O)NC(C)c2ccccc2)c(=O)c2cc3occc3n12 (configuration not stated),-2.3%
8,CCC(C)CCN1CCN=C1N(C)C (configuration not stated),0.6%
9,Cc1cc(C)c(S(=O)(=O)N2C=CC(C(F)(F)F)=NCC2)c(C)c1,-0.62%
10,O=S1(=O)CCO[C@H]2Cc3ccccc3[C@H]2N1Cc1ccccc1,3.47%
11,Cn1cccc1/C=C1\SC(=O)N(CC(=O)Nc2ccc(F)cc2)C1=O,1.77%
12,Cn1cccc1/C=C1\SC(=S)N(NC(=O)c2ccc(Cl)cc2)C1=O,84.1% (active)
13,CCCCN(CCCC)CCNC(=O)CN1C(=O)COc2ccc(S(=O)(=O)N3CCOCC3)cc21,-4.55%
14,COCCCn1c(-c2cccs2)nc2nc3ccccc3nc21,-0.91%
15,CCCCCCCCn1c2c(c(=N)c3c1CCC3)CCCC2,-2.44%
16,O=C(CN1C(=O)NC2(CCCCC2)C1=O)NCCc1c[nH]c2ccccc12,-3.99%
17,O=C(CC1CCCCC1)NCc1ccccc1,-1.14%
18,O=C(O)c1ccc(N/N=C/c2ccc3ncccc3c2)cc1,-4.36%
19,Cc1ccc(S(=O)(=O)N2[C@@H](c3ccccc3F)C(C(=O)O)=CC[C@H]2c2ccc(Cl)cc2)cc1,-4.36%
20,CCCCCCc1cc2cc(-c3nnc(-c4ccccc4)o3)c(=O)oc2cc1O,133% (active)
21,COc1ccc(C(=O)Nc2sc(C)c(C)c2CN2CCOCC2)cc1,2.12%

# From PubChem BioAssay AID1962 (The Scripps Research Institute Molecular Screening Center, 2009)
